Growth data for 8 compounds are collected here from PubChem BioAssay (NCI).

Compounds without any hit were thinned out: in the full panel of roughly 83,000, 20% have a hit.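 Interpretation: 100, growth as untreated; towards 0, rising growth inhibition; 0, no net growth; 0 to -100, cell death. Compounds scoring below 10 were considered active.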 Unmarked numbers belong to inactive results. The source made the active and inactive calls.

Some test systems named below: HCT-15 colon; HT29 colon; SNB-75 CNS; SNB-19 CNS; U251 CNS; PC-3 prostate; SK-MEL-5 melanoma; UACC-62 melanoma; LOX IMVI melanoma; SK-MEL-28 melanoma; SK-MEL-2 melanoma; SN12C renal; UO-31 renal; TK-10 renal; ACHN renal; CAKI-1 renal; A498 renal; MOLT-4 leukemia; CCRF-CEM leukemia; EKVX NSCLC.
Holding throughout (assay): NCI-60 one-dose screen, 48 h (100 = growth as untreated, 0 = no growth, -100 = all killed)
What all share (settings): 10 µM unless noted

For `CCNC(=O)c1[nH]cc(-c2ccc(OC)cc2)c1-c1cc(OC)c(OC)c(OC)c1`, the growth was 35.7% in the test on HCT-15 colon; 14.7% with HT29 colon; -6.81% (active) in the test on SNB-75 CNS; 55.2% with SNB-19 CNS; 55.5% in the test on U251 CNS; 28.8% with PC-3 prostate. The growth in the test with SK-MEL-5 melanoma is 16%; in the test with UACC-62 melanoma, 27%; with LOX IMVI melanoma, 44.5%; in the test on SK-MEL-28 melanoma, 56.7%; in the test on SK-MEL-2 melanoma, 67.5%; in the test with SN12C renal, 60.5%. The growth in the test on UO-31 renal was 30.7%; with TK-10 renal, 83.9%; in the test with ACHN renal, 35.8%; with CAKI-1 renal, 29.4%; in the test on A498 renal, -14% (active); in the test on MOLT-4 leukemia it was 92%.

Turning to `O=C(Nc1ccc2ncnc(Nc3ccc(Oc4cccc(F)c4)c(Cl)c3)c2c1)c1ccc(CN2CCOCC2)cc1`, the growth with HCT-15 colon was 11.2%; in the test with HT29 colon it was 20.9%; in the test with SNB-75 CNS, 55.8%; in the test on SNB-19 CNS it was 50.8%; in the test on U251 CNS, 36.5%; in the test on PC-3 prostate, 14.6%. Also, the growth in the test on SK-MEL-5 melanoma was 4.82% (active); with UACC-62 melanoma, 53.5%; in the test with LOX IMVI melanoma, 8.89% (active); in the test with SK-MEL-28 melanoma, 52.2%; in the test on SK-MEL-2 melanoma, 59.1%; in the test with SN12C renal, 39%. Besides, the growth in the test with UO-31 renal is 20.3%; with TK-10 renal it was 53.6%; with ACHN renal, 17.5%; with CAKI-1 renal, 24.4%; in the test on A498 renal it was 53.9%; with CCRF-CEM leukemia, 2.89% (active). Also, in the test with MOLT-4 leukemia, the growth was -3.45% (active).

As to `CCNC(=S)NNC(=O)c1cc2ccc1CCc1ccc(cc1)CC2`, the growth in the test with HCT-15 colon was 96.7%; in the test on HT29 colon, 104%; with SNB-75 CNS, 89.8%; in the test with SNB-19 CNS, 100%; in the test on U251 CNS, 101%; with PC-3 prostate, 91.1%. The growth with SK-MEL-5 melanoma was 96.7%; with UACC-62 melanoma, 93.4%; in the test with LOX IMVI melanoma, 102%; in the test on SK-MEL-28 melanoma, 101%; in the test with SK-MEL-2 melanoma it was 102%; with SN12C renal it was 95.3%. The growth is 83.7% in the test on UO-31 renal; 103% with TK-10 renal; 107% in the test on ACHN renal; 94.9% in the test on CAKI-1 renal; 107% in the test on CCRF-CEM leukemia; 102% with MOLT-4 leukemia.

For `O=C1c2cccnc2C(=O)c2nc3cc(N4CCN(C5CC5)CC4)ccc3nc21`, the growth in the test on HCT-15 colon was -58.8% (active); in the test with HT29 colon it was -21.3% (active); in the test with SNB-75 CNS it was -64.7% (active); with SNB-19 CNS, -81.5% (active); with U251 CNS, -32.6% (active); with PC-3 prostate it was 11.6%. In addition, the growth in the test on SK-MEL-5 melanoma was -98.1% (active); in the test with UACC-62 melanoma it was -98.5% (active); in the test on LOX IMVI melanoma, -46.5% (active); in the test with SK-MEL-28 melanoma, -76.9% (active); in the test on SK-MEL-2 melanoma, -16.3% (active); with SN12C renal, -94.7% (active). Moreover, the growth in the test with UO-31 renal is -100% (active); in the test with TK-10 renal, 0.122% (active); in the test on ACHN renal, -35.1% (active); in the test on CAKI-1 renal, -5.27% (active); in the test with A498 renal, -88.1% (active); in the test on CCRF-CEM leukemia it was 26.2%.

As to `O=S(=O)(NCCNc1nccc(-c2c(-c3cccc(F)c3)nc3occn23)n1)c1cccc2ccccc12`, the growth in the test with HCT-15 colon is 41.5%; in the test on HT29 colon it was 34.2%; in the test with SNB-75 CNS, 61.4%; in the test on SNB-19 CNS it was 67.1%; in the test with U251 CNS, 59.7%; in the test with PC-3 prostate, 30.6%. In addition, the growth with SK-MEL-5 melanoma was 30%; with UACC-62 melanoma it was 45.1%; with LOX IMVI melanoma, 59.7%; with SK-MEL-28 melanoma, 73%; with EKVX NSCLC, 48.5%; with SN12C renal it was 47.6%. In addition, the growth in the test on UO-31 renal is 15.9%; with TK-10 renal, 47.1%; in the test with ACHN renal, 40.5%; in the test with CAKI-1 renal it was 25%; with A498 renal it was 37.7%; with CCRF-CEM leukemia, 43.8%. In addition, the growth in the test with MOLT-4 leukemia was 26.3%.

For the compound `Nc1c(Cl)cc([N+](=O)[O-])cc1Br`, the growth with HCT-15 colon is 103%; with HT29 colon it was 103%; with SNB-75 CNS it was 108%; with SNB-19 CNS it was 116%; in the test with U251 CNS, 101%; with PC-3 prostate it was 96.1%. The growth in the test on SK-MEL-5 melanoma was 98.9%; in the test with UACC-62 melanoma, 102%; with LOX IMVI melanoma it was 104%; in the test with SK-MEL-28 melanoma it was 110%; in the test with EKVX NSCLC, 89.1%; with SN12C renal, 97%. The growth was 90% in the test on UO-31 renal; 115% in the test on TK-10 renal; 112% with ACHN renal; 85.4% in the test with CAKI-1 renal; 104% in the test on CCRF-CEM leukemia; 105% in the test with MOLT-4 leukemia.

Regarding `O=C(CN1CCOCC1)Nc1ccc2ncnc(Nc3ccc(Oc4cccc(F)c4)c(Cl)c3)c2c1`, the growth is 72.8% in the test on HCT-15 colon; 83.5% in the test with HT29 colon; 79.5% with SNB-75 CNS; 73.2% in the test with SNB-19 CNS; 85.7% in the test with U251 CNS; 59.3% with PC-3 prostate. The growth in the test with SK-MEL-5 melanoma is 68.5%; with UACC-62 melanoma it was 76.7%; in the test on LOX IMVI melanoma, 80.4%; in the test on SK-MEL-28 melanoma, 83%; in the test on EKVX NSCLC, 29.8%; in the test with SN12C renal, 48.9%. In addition, the growth with UO-31 renal is 31.6%; in the test with TK-10 renal, 39.5%; in the test on ACHN renal, 24.1%; in the test on CAKI-1 renal, 38.3%; with A498 renal, 63.2%; in the test on CCRF-CEM leukemia, 82.3%. The growth in the test on MOLT-4 leukemia is 64.8%.

Consider `c1ccc(Cn2nc3c(c2-c2ccccc2)-c2oncc2CC3)cc1`, for which the growth with HCT-15 colon is 99.3%; with HT29 colon it was 96.3%; in the test with SNB-75 CNS, 84.6%; in the test on SNB-19 CNS, 102%; in the test with U251 CNS, 87.9%; with PC-3 prostate it was 68.5%. Besides, the growth with SK-MEL-5 melanoma was 84.8%; with UACC-62 melanoma, 76.2%; in the test with LOX IMVI melanoma, 90.2%; in the test on SK-MEL-28 melanoma, 94.4%; with EKVX NSCLC it was 90.1%; in the test on SN12C renal it was 95.3%. Moreover, the growth was 82.7% in the test with UO-31 renal; 107% with TK-10 renal; 97.6% with ACHN renal; 77.9% with CAKI-1 renal; 89.4% with A498 renal; 80.4% with CCRF-CEM leukemia. The growth with MOLT-4 leukemia is 79.8%.
